Measured values reported in the supplement of paper PMC10981050.
Several values for one entry are separate records, joined by “and”; a condition that tells them apart may be missing. Identical values can stand only once. Counter-ions that a name gives are not always drawn.

Legend:
Assay in all cases: cell viability relative to vehicle control; higher = less cytotoxic
Conditions in all cases: 10 µM
K562 = system: K562
Outline: (§1)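 Screening covered the Selleck bioactive, kinase and epigenetic probe libraries, less identity-inconsistent compounds, on CRISPR-edited mutant clones and isogenic wild-type clones of four leukaemia lines. Cells, at 2000 per well in 50 µL medium, received a single 10 µM acoustically dispensed dose. After 48 h the supernatant was removed and CellTiter-Glo luminescence was read. Viability was analysed in Genedata Screener as percent of the on-plate vehicle control.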

MARIMO = system: MARIMO
Outline: as §1

MOLM14 = system: MOLM14
Outline: as §1

OCI-AML2 = system: OCI-AML2
Outline: as §1

Row | SMILES | cell viability (K562; SRSF2 genotype: SRSF2 P95H/wt) | cell viability (K562; SRSF2 genotype: SRSF2 wt/wt) [%] | cell viability (MARIMO; SRSF2 genotype: SRSF2 P95H/wt) [%] | cell viability (MARIMO; SRSF2 genotype: SRSF2 wt/wt) [%] | cell viability (MOLM14; SRSF2 genotype: SRSF2 P95H/wt) [%] | cell viability (MOLM14; SRSF2 genotype: SRSF2 wt/wt) [%] | cell viability (OCI-AML2; SRSF2 genotype: P95H/wt) [%] | cell viability (OCI-AML2; SRSF2 genotype: wt/wt) [%]
1 | CC(=O)Nc1nc(-c2cccc(NS(=O)(=O)c3cccc4c(N(C)C)cccc34)c2)cs1 | 61.8% and 63.7% | 62 | 58.7 | 43.8 | 62.4 | 66.6 | 33.3 | 40.5
2 | CC(N)C12CC3CC(CC(C3)C1)C2 (centres undefined) [Rimantadine (Flumadine)] | 101% and 98.2% | 108 | 98.9 | 104 | 99.8 | 102 | 89.8 | 96.6
3 | COc1ccc([C@@H]2CC(=O)c3c(O)cc(O[C@@H]4O[C@H](CO)[C@@H](O)[C@H](O)[C@H]4O[C@@H]4O[C@@H](C)[C@H](O)[C@@H](O)[C@H]4O)cc3O2)cc1 [Poncirin] | 99.7% and 97.1% | 99.2 | 97.8 | 104 | 102 | 94.7 | 95.1 | 96
4 | Cc1ncc([N+](=O)[O-])n1CC(C)O (centres undefined) [Secnidazole (Flagentyl)] | 100% and 109% | 106 | 100 | 105 | 104 | 108 | 114 | 93.1
5 | Oc1ccc(OC2CCCCO2)cc1 (centres undefined) [Deoxyarbutin] | 104% and 99.3% | 105 | 84.6 | 93.3 | 83.3 | 81.9 | 87.4 | 83.2
6 | CCC1CC(=Cc2cccnc2)C(=O)C(=Cc2cccnc2)C1 (centres undefined) | 21.1% and 19.7% | 17.9 | 0.77 | 0.8 | 0.49 | 0.29 | 0.25 | 0.31
7 | CC(C)(C)c1nc(-c2cccc(NS(=O)(=O)c3c(F)cccc3F)c2F)c(-c2ccnc(N)n2)s1 | 90.3% and 101% | 84.3 | 78.5 | 75.8 | 73.6 | 68.2 | 93.2 | 83.9
8 | CCCCOC(=O)c1ccccc1Nc1cccc(C(F)(F)F)c1 [Ufenamate] | 101% and 100% | 99.2 | 93 | 102 | 103 | 109 | 110 | 110
9 | Cc1cc(O)c(-c2ccc([C@@H](C)CN)cc2)c2c1[nH]c(=O)c1sccc12 [OTS514 hydrochloride] | 19.6% and 29.6% | 21.7 | 3.37 | 1.35 | 0.27 | 0.16 | 0.39 | 8.87
10 | C=C1CC2(O)OC3(CC2C(C)C)C(C)CCC13 (centres undefined) [Curcumol] | 106% and 101% | 102 | 112 | 107 | 97.8 | 108 | 99.9 | 102
11 | Fc1ccc([C@@H]2CCNC[C@H]2COc2ccc3c(c2)OCO3)cc1 [Paroxetine HCl] | 63.6% and 68.3% | 67.6 | 44 | 44.1 | 47.7 | 56.5 | 43 | 52.4
12 | CN(C)CCCN1c2ccccc2Sc2ccc(Cl)cc21 [Chlorpromazine HCl] | 75.5% and 73.7% | 65.6 | 40.4 | 44.1 | 40.7 | 43.7 | 25.3 | 28.6
13 | OCc1ccc(O[C@@H]2O[C@H](CO)[C@@H](O)[C@H](O)[C@H]2O)cc1 [Gastrodin (Gastrodine)] | 102% and 101% | 99.8 | 107 | 101 | 105 | 104 | 104 | 98.3
14 | CO[C@@H]1[C@@H](OC)[C@H](C)[C@@](O)(CC(=O)O)O[C@H]1[C@H](C)[C@H]1O[C@@]2(CC[C@@](C)([C@H]3CC[C@@](C)([C@@H]4O[C@@H]([C@H]5O[C@](C)(O)[C@H](C)C[C@@H]5C)C[C@@H]4O[C@@H]4C[C@H](OC)[C@@H](OC)[C@H](C)O4)O3)O2)C[C@H](O)[C@H]1C [Maduramycin Ammonium] | 3.55% and 4.75% | 8.25 | 22.7 | 17.7 | 25.6 | 22.5 | 1.54 | 8.79
15 | S=c1nc[nH]c2nc[nH]c12 [6-Mercaptopurine (6-MP) Monohydrate] | 70.9% and 60.5% | 39.7 | 104 | 96.8 | 87.4 | 71.8 | 103 | 94.1
16 | CCN(CC)CCOC(=O)c1ccc(N)cc1 [Procaine] | 100% and 99% | 102 | 99.6 | 108 | 107 | 105 | 104 | 101
17 | COCCCN1CCC(NC(=O)c2cc(Cl)c(N)c3c2OCC3)CC1 [Prucalopride] | 86.4% and 82% | 81.5 | 85.9 | 91.6 | 87.3 | 88.9 | 80.5 | 88.7
18 | C[C@@H]1CC[C@@]2(NC1)O[C@H]1C[C@H]3[C@@H]4CC=C5C[C@@H](O[C@@H]6O[C@H](CO)[C@@H](O[C@@H]7O[C@@H](C)[C@H](O)[C@@H](O)[C@H]7O)[C@H](O)[C@H]6O)CC[C@]5(C)[C@H]4CC[C@]3(C)[C@H]1[C@@H]2C [Khasianine] | 104% and 102% | 103 | 102 | 104 | 104 | 102 | 104 | 107
19 | CC(C)NC(=O)COc1cccc(-c2nc(Nc3ccc4[nH]ncc4c3)c3ccccc3n2)c1 | 73.5% and 97.8% | 84.7 | 68.6 | 72.4 | 93.6 | 89.8 | 110 | 87.8
20 | CC(C)(C)OC(=O)Nc1ccc(-c2cc(C(=O)NCCCCCCC(=O)NO)no2)cc1 | 1.43% and 12.4% | 5.74 | 9.27 | 11.5 | 0.79 | 0.64 | 1.39 | 2.31
21 | CCOc1ccc(NC(C)=O)cc1 [Phenacetin] | 98.6% and 97.2% | 91.5 | 89.6 | 92.5 | 98.4 | 95.8 | 88.3 | 93.4
22 | COc1cc2c3cc1Oc1c(OC)c(OC)cc4c1[C@@H](Cc1ccc(O)c(c1)Oc1ccc(cc1)C[C@@H]3N(C)CC2)N(C)CC4 [Berbamine (dihydrochloride)] | 72.6% and 53.2% | 66.9 | 70.8 | 72.8 | 68.2 | 78.2 | 57.1 | 60.4

Row | SMILES | cell viability (K562; SRSF2 genotype: SRSF2 P95H/wt) | cell viability (K562; SRSF2 genotype: SRSF2 wt/wt) [%] | cell viability (MARIMO; SRSF2 genotype: SRSF2 P95H/wt) [%] | cell viability (MARIMO; SRSF2 genotype: SRSF2 wt/wt) [%] | cell viability (MOLM14; SRSF2 genotype: SRSF2 P95H/wt) [%] | cell viability (MOLM14; SRSF2 genotype: SRSF2 wt/wt) [%] | cell viability (OCI-AML2; SRSF2 genotype: P95H/wt) [%] | cell viability (OCI-AML2; SRSF2 genotype: wt/wt) [%]
23 | COc1c(N2CCNC(C)C2)c(F)cc2c(=O)c(C(=O)O)cn(C3CC3)c12 (centres undefined) [Gatifloxacin] | 97.2% and 103% | 108 | 112 | 108 | 102 | 101 | 104 | 100
24 | CC(=O)S[C@@H]1CC2=CC(=O)CC[C@]2(C)[C@H]2CC[C@@]3(C)[C@@H](CC[C@@]34CCC(=O)O4)[C@H]12 [spironolactone] | 87.8% and 90.2% | 89.7 | 78.3 | 84.5 | 90.1 | 91.5 | 90.6 | 97.9
25 | O=C(c1ccc(Nc2nccc(-c3cc4ccccc4s3)n2)cc1)N1CCC(N2CCCC2)CC1 | 1.53% and 1.22% | 1.15 | 0.47 | 0.54 | 0.29 | 0.3 | 0.25 | 0.35
26 | C[C@H](CCC(=O)O)[C@H]1CC[C@H]2[C@@H]3CC[C@@H]4C[C@H](O)CC[C@]4(C)[C@H]3C[C@H](O)[C@]12C [Deoxycholic acid] | 94.9% and 86.4% | 87.3 | 93.7 | 103 | 94.7 | 95 | 94.5 | 93
27 | Cc1cc(C)n(C)n1 [1,3,5-Trimethylpyrazole] | 110% and 105% | 115 | 113 | 109 | 97.9 | 110 | 104 | 104
28 | c1cc(-c2cnn3cc(-c4ccc(N5CCNCC5)cc4)cnc23)c2cccnc2c1 | 0.29% and 0.31% | 0.27 | 0.3 | 0.3 | 0.26 | 0.32 | 0.24 | 0.25
29 | OCc1ccccc1O[C@@H]1O[C@H](CO)[C@@H](O)[C@H](O)[C@H]1O [Salicin (Salicoside, Salicine)] | 101% and 103% | 110 | 103 | 106 | 99.7 | 104 | 105 | 112
30 | CC(=O)Oc1ccccc1C(=O)Nc1ncc([N+](=O)[O-])s1 [Nitazoxanide (Alinia, Annita)] | 78.4% and 85.8% | 78.4 | 94.8 | 90.9 | 92.5 | 89.7 | 87.5 | 85.5
31 | CCCN(CCC)S(=O)(=O)c1ccc(C(=O)O)cc1 [Probenecid (Benemid)] | 99.3% and 88.4% | 91 | 92.1 | 101 | 96.4 | 97 | 96.2 | 88.9
32 | Cc1cc(SCc2sc(-c3ccc(C(F)(F)F)cc3)nc2C)ccc1OCC(=O)O | 102% and 95.2% | 96.7 | 92 | 103 | 87.6 | 97.3 | 90.4 | 95.4
33 | CN(C)CCCn1cc(C2=C(c3c[nH]c4ccccc34)C(=O)NC2=O)c2ccccc21 | 91.2% and 78.4% | 98.8 | 82.9 | 92 | 36.4 | 32.5 | 34 | 67.1
34 | C1=Cc2ccccc2Nc2ccccc21 [Iminostilbene] | 101% and 95.4% | 98.1 | 95.5 | 113 | 105 | 108 | 106 | 92.6
35 | Cc1cc(C2CCCCC2)n(O)c(=O)c1 [Ciclopirox ethanolamine] | 59.6% and 58.8% | 47.2 | 21.4 | 26.4 | 8.86 | 2.23 | 18 | 18
36 | Cc1nc2cc(F)c(F)cc2n1-c1cncc(Nc2ccc(C(F)(F)F)cc2)n1 | 10.5% and 26.5% | 28 | 8.44 | 6.32 | 11.7 | 2.75 | 6.57 | 9.7
37 | COc1ccc(-c2ccc3c(N4CCOC[C@@H]4C)nc(N4CCOC[C@@H]4C)nc3n2)cc1CO | 39.7% and 40.4% | 35.5 | 54.4 | 46.2 | 30.4 | 26.2 | 26.5 | 27.7
38 | CCN(CC)CCNC(=O)c1c(C)[nH]c(/C=C2\C(=O)Nc3ccc(F)cc32)c1C [Sunitinib] | 22.8% and 26.6% | 17.6 | 23.4 | 23.4 | 0.2 | 0.37 | 0.48 | 2.85
39 | CN(C)CCNC(=O)c1cccn2c(=O)c3cc4ccccc4cc3nc12 | 32.5% and 33.8% | 30.8 | 35 | 26.6 | 0.3 | 0.24 | 0.28 | 1.23
40 | Clc1ccc(C(Cn2ccnc2)OCc2ccc(Sc3ccccc3)cc2)c(Cl)c1 (centres undefined) [Fenticonazole nitrate] | 76.5% and 67.7% | 63.8 | 62.4 | 78 | 70.6 | 73 | 63.3 | 69.1
41 | O=C(O)c1cc(O)cc(Cl)c1 [3-chloro-5-hydroxybenzoic Acid] | 104% and 101% | 103 | 96.3 | 95.1 | 105 | 107 | 96.9 | 109
42 | NS(N)(=O)=O [Sulfamide] | 104% and 96% | 108 | 98.6 | 103 | 102 | 107 | 98.4 | 108
43 | CC(=O)c1cc2c(o1)C(=O)c1ccccc1C2=O [Napabucasin] | 0.4% and 0.37% | 0.39 | 3.59 | 2.73 | 0.37 | 0.39 | 0.4 | 0.39
